# Screening data from PubChem.
# JMJD2A Tudor inh – blocks the human JMJD2A Tudor domain; Potency, µM (titrated, usually from 114 µM), without a hit: top-dose activity change, negative = inhibition, hits mostly inhibitors; 390,000 compounds, 4.4% hits; AlphaScreen JMJD2A-Tudor / H3K4me3 peptide binding; also: % is scaled to controls: 0 for no effect and ±100 for the full control effect; nearly all actives have a fitted effect of over 50% in size
# BAZ2B inh – blocks human BAZ2B; AlphaScreen BAZ2B-H3K14Ac peptide displacement; 360,000 compounds, 4.4% hits; Q9UIF8; Potency, µM (highest dose often 114 µM), for the others: at the top dose activity change, negative = inhibition, hits mostly inhibitors; AID 504333; also: % is scaled to controls: 0 for no effect and ±100 for the full control effect; nearly all actives have a fitted effect of over 60% in size
#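 AlphaScreen displacement: compounds (up to 110uM) incubated 30 min at room temperature with a preformed 50 nM BAZ2B/50 nM biotinylated H3K14Ac peptide complex in PBS pH 7.4 with Tween-20. Donor and acceptor beads at 10 ug/mL final added, 20 min light-protected before reading.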
# Sfp inh – Sfp phosphopantetheinyl transferase inhibition. Biochemical Sfp PPTase activity, qHTS. 310,000 compounds, 3.5% hits. Potency, µM, for inactives: largest response in the series, negative = inhibition, usual class: inhibitors. Q9F4F7;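 also: the enzyme is Sfp with the accession as filed and its product quenches rhodamine fluorescence; 0% = enzyme reaction without inhibitor and -100% = no enzyme wells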
#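 Sfp 15 nM + cpd, 15 min RT; start w/ rhodamine-CoA 5 uM, BHQ-2-YbbR 12.5 uM (final); 50 mM Hepes pH 7.6, 10 mM MgCl2, 0.01% NP-40, 0.01% BSA; read 525/598 nm at 0 and 30 min.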
# G9a inh – inhibitors of human histone lysine methyltransferase G9a; G9a H3K9 monomethylation, AlphaScreen, 2 h; Potency, µM (doses to about 102 µM), for the others: top-dose activity, negative = inhibition, actives largely listed as inhibitors; 350,000 compounds, 8.8% hits; AID 504332; also: % is scaled to controls: 0 for no effect and ±100 for the full control effect; nearly all actives have a fitted effect of over 75% in size
# Target sequence (Q96KQ7 913-1193 limits assumed): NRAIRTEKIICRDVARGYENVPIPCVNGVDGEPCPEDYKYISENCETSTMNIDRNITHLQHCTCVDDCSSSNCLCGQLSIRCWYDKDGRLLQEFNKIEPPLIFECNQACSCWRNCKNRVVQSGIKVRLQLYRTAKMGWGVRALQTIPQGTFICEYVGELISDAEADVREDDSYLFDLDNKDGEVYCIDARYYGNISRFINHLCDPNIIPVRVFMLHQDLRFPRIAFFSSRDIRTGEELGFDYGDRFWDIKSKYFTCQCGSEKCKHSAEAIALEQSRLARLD
#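 Compounds were preincubated with 20 nM G9a for 15 min, after which biotinylated H3K9 peptide (500 nM) and SAM (20 uM) started a 2 h room-temperature reaction. Monomethylated product was quantified by antibody-based AlphaScreen chemiluminescence.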
# HP1b binding inh – HP1-beta chromodomain-methylated histone interaction inhibition; AlphaScreen HP1-beta / biotin-H3K9me3 peptide binding; 390,000 compounds, 0.56% hits; P83916; AID 540317; Potency, µM (highest dose often 114 µM), for inactives: at the highest dose activity change, negative = inhibition, hits mostly inhibitors; also: nearly all actives have a fitted effect of over 70% in size
# Target sequence (P83916 whole entry, looked up): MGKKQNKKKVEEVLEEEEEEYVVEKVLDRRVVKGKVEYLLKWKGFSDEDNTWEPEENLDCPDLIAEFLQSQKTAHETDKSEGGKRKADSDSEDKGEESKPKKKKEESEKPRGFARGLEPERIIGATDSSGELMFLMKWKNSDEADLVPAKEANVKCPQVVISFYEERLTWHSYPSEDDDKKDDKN
#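 HP1-beta protein (50 nM final) preincubated 30 min at room temperature with biotinylated H3(1-18)K9me3 peptide (50 nM) in PBS pH 7.4, 0.01% Tween-20, then compound added for 30 min. AlphaScreen streptavidin donor/nickel chelate acceptor beads (10 ug/mL final), 30 min dark, luminescence read.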
# * marks the source's active call; other numbers are inactive results; ? = inconclusive; / = no result given; [ ] = remark or other dose. This is a sample that favours compounds with a hit; in the whole collection about 12% have one here. Calls follow the shape of the dose curve; as a rule, active = well fitted curve in the direction sought with a large enough effect; inconclusive = small, poorly fitted or top-dose-only effect, or another doubt; inactive = no such curve, though single readings can be large; an effect the other way counts as inactive or inconclusive. Potency is read from the fitted curve at half-maximal effect.
SMILES,JMJD2A Tudor inh,BAZ2B inh,Sfp inh,G9a inh,HP1b binding inh
CC(=O)N=c1c(C#N)cc2c(=O)n3ccccc3nc2n1CCCOC(C)C,-13%,-3%,89µM*,/,69%
CCCn1c(N)c(N(CCOC)C(=O)c2ccc([N+](=O)[O-])cc2Cl)c(=O)[nH]c1=O,-9%,8%,2%,50µM*,4%
Cc1cccc(S(=O)(=O)Nc2ccncc2)c1,-8%,-1%,18%,-11%,3%
Cc1csc(NC(=O)CSc2ncc(-c3ccccc3)[nH]2)n1,-27%,50µM*,11%,3.2µM*,3%
COc1ccc(C(CCNCc2ccc(N(C)C)cc2)C(C)C)cc1 (centres undefined),32µM*,25µM*,0%,32µM*,?
CCOc1cc(C(N)=O)cc(Cl)c1OCC,?,-18%,18%,14%[12.7 µM],18%
O=C(COc1ccc(Cl)cc1)OCc1cc(=O)n2nc(C3CC3)sc2n1,1%,-4%,/,23%[59 µM],50%
CCCCNc1cc(C)nc(NCc2ccccc2)n1,?,-24%,-15%,-17%,-4%
CCN(CC)S(=O)(=O)c1cc(NC(=O)C2CCN(c3ncnc4sc(C)c(C)c34)CC2)ccc1Cl,-24%,-17%,/,45µM*,34%
Cc1cc(C)nc(SCC(=O)Nc2ccc3c(c2)OCO3)n1,-2%,4%,-1%,/,59%
CC(=O)/C(N=Nc1ccc2c(c1)OCO2)=C(\C)O,-23%,6%,-21%,3%[59 µM],11%
NC1=NC(c2cn(-c3ccccc3)nc2-c2cccs2)n2c(nc3ccccc32)N1 (centres undefined),?,0%,45µM*,9%[2.33 µM],5%
COc1cc(C)c(NC(=S)Nc2cccc(Cl)c2)cc1OC,-23%,-1%,45µM*,89µM*,?
COc1ccc(C(=O)N2CCCC(Nc3ccc(C)c(C)c3)C2)cc1 (centres undefined),?,?,0%,-24%,3%
CNC(=S)Nc1cccc(C(=O)O)c1,-7%,-22%,56µM*,18%[12.7 µM],62%
Cc1cc(S(=O)(=O)Nc2nc(CN3CCOCC3)nc3sc4c(c23)CCC4)cc(C)c1C,-35%,?,/,45µM*,-4%
Cc1cccc(N2CCN(C(=O)Cn3ncc4c5ccccc5n(C)c4c3=O)CC2)c1C,3%,-3%,/,-4%[59 µM],42%
NNC(=S)NC1CCCCCCCCCCC1,?,32µM*,12%,/,32%
COc1ccc(Cc2nc(-c3cccnc3)no2)cc1OC,0%,2%,1%,4%[0.501 µM],52%
CN(C)c1ccc(CNC(=O)CN2CCSc3ccc(S(=O)(=O)N(C)C)cc32)cc1,45µM*,40µM*,/,7.9µM*,-16%[57 µM]
CCN1CCN(c2cc(C)c3cc(NC(=S)N4CCCC4)ccc3n2)CC1,-18%,-3%,17%,?,23%
Clc1nc(Oc2ccccc2)nc(-c2cn(-c3ccccc3)c3ccccc23)n1,?,?,-5%,40µM*,30%
COC(=O)C(=C/C=C/c1ccco1)C(=O)OC,-9%,-24%,-1%,45µM*,38%
CCOc1ccc(N/C=C/C(=O)c2ccccc2)c([N+](=O)[O-])c1,?,?,-2%,8.9µM*,?
O=C(CSc1ccccc1)Nc1nnc(C2CC2)s1,-13%,-7%,1%,/,27%
CCOc1ccc(CNC(=O)C2Cc3cc(S(=O)(=O)N4CCCC4)ccc3N2C(C)=O)cc1 (centres undefined),-1%,-16%,4%,67%,31%
O=C1CC(C(F)(F)C(F)(F)C(F)(F)C(F)F)=Nc2ccccc2N1,7%,6%,11%,12%,13%
CN1CCN(c2ccc(NC(=O)COc3ccc4ccccc4c3)cc2)CC1,-25%,-18%,5%,35µM*,12%
C1CN(CC23CC4CC(CC(C4)C2)C3)CCO1,0%,4%,-5%,7.9µM*,31%
Cc1cccc(Nc2nnc(SCC(=O)Nc3ccccc3[N+](=O)[O-])s2)c1,?,-11%,8%,-24%[59 µM],-12%
